These results are taken from ChEMBL document CHEMBL3988442, “University of Dundee, Small-Polar-MMV Screening Library” (2021).

Assay [1] has as its target T1, Aspartate--tRNA(Asp/Asn) ligase (Mycobacterium tuberculosis (strain ATCC 25618 / H37Rv)) (UniProt P9WFW3). Also: in the data most compounds retested in dose-response had high values.
T1 sequence (whole entry): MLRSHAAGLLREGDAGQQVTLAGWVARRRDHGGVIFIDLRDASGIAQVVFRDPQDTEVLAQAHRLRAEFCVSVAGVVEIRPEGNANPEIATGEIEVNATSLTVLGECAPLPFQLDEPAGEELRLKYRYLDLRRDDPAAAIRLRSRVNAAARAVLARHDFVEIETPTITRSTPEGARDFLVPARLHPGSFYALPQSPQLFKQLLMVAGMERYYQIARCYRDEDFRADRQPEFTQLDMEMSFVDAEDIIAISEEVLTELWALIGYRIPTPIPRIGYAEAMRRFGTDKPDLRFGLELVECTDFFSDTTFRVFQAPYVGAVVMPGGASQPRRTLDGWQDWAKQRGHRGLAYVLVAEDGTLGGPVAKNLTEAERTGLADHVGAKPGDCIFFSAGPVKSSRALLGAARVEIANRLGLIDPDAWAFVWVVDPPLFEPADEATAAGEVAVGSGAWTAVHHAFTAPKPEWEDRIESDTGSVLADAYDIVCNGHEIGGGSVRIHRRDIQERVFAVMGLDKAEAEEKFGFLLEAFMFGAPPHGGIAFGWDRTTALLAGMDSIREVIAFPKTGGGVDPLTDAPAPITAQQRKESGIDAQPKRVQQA
The experiment in a line: Assay for Asp RNA synthetase-1 from Mycobacterium tuberculosis. The assay is classed as functional. Set-up: scale not given: direction of the effect not stated beside the values. To be noted: 30 µM.

Assay [2] deals with Shiga toxin 2 (Escherichia coli O157:H7) (UniProt P09385+P09386). The experiment in a line: E. coli 0.157:H7 Shiga Toxin SOP - stx2 screening assay. It is filed as functional. On the set-up: scale not given: direction of the effect not stated beside the values. Conditions: 30 µM.

In the case of `Cc1cc(NC(=O)C(C)N2CCCN(c3nccs3)CC2)on1` (stereo not given), the Percent Effect was -2.75% in assay [1] and 4.75% in assay [2].
On the same counts, the results for `O=C(CSC1CCc2ccccc2NC1=O)NCCc1ccco1` (stereo not given) are -3.17% and -9.27%.
On the same counts, the results for `CCCN1CCCn2nc(CNS(=O)(=O)c3ccc(C)cc3)cc2C1` are -1.38% and 6.63%.
On the same counts, the results for `CCC1CN(C(=O)Nc2cnc3c(cnn3C(C)C)c2)CCO1` (stereo not given) are 0.932% and 13.4%.
For the molecule `CN1CCOC(CNC(=O)CCCOCCc2ccccc2)C1` (stereo not given), the Percent Effect in assay [1] is -3.72%; in assay [2] it was 1.69%.
On the same counts, the results for `COC(=O)c1cccn1C1CCN(CC(=O)NC2CCCCC2)CC1` are -1.64% and 1.4%.
On the same counts, the results for `Cc1ncncc1C(=O)Nc1cnn(CC(=O)NC2CCCC2)c1` are -6.25% and -10.6%.
On the same counts, the results for `CC(C)NC(=O)CS(=O)(=O)Cc1cc(Cl)c2c(c1)OCCO2` are -0.2% and -1.92%.
Consider `CN(C)C(=O)Cc1nc(CN2CCOC(Cn3cccn3)C2)cs1` (stereo not given), for which the Percent Effect is -3.5% in assay [1] and -20.8% in assay [2].
On the same counts, the results for `COc1cc(C(C)=O)ccc1OCC(=O)N(C)Cc1cnn(C)c1` are -4.92% and 0.928%.
On the same counts, the results for `COc1cc(C)nc(N2CCN(C(=O)CNC(C)(C)C)CC2)n1` are -2.1% and -32.2%.
On the same counts, the results for `CCc1nc(C)ncc1C(=O)N1CCCC(n2nc(C)nc2C)C1` (stereo not given) are -3.03% and 0.321%.
Turning to `O=C1CCCCN1c1cccc(CNC2CCCC2)c1`, the Percent Effect in assay [1] is -0.259%; in assay [2] it was 18%.
For the molecule `CCS(=O)(=O)N(C)CC(=O)Nc1ccc(Br)cn1`, the Percent Effect in assay [1] is -2.34%; in assay [2], -12.9%.
On the same counts, the results for `CCN(CC)c1ccc(C(=O)N(C)Cc2c(C)noc2C)cn1` are 3.51% and 32.5%.
Turning to `CCN1CCN(c2ccc(F)cc2C(C)NCc2noc(C)n2)CC1` (stereo not given), the Percent Effect is -3.26% in assay [1] and -6.75% in assay [2].
On the same counts, the results for `O=C(NCc1nnc2n1CCCCC2)N1CCc2sccc2C1` are -4.29% and -45.2%.
With `CN1CCc2c(C#N)c(NCCCN3CCOCC3)n3cnnc3c2C1`, the Percent Effect in assay [1] was 5.9%; in assay [2] it was 5.95%.
On the same counts, the results for `CCOCC1CC2(CCN(Cc3ccccn3)CC2)CO1` (stereo not given) are 0.869% and -0.96%.
On the same counts, the results for `COc1ccc(CN2CCc3ncnc(OC(C)C)c3CC2)cc1` are 8.01% and -9.16%.
On the same counts, the results for `Cc1nc(CCNC(=O)C2CC(=O)N(C(C)(C)C)C2)sc1C` (stereo not given) are 1.05% and -3.12%.
Regarding `NC(=O)C1CN(C(=O)Nc2ccccc2-c2cccs2)CCO1` (stereo not given), the Percent Effect in assay [1] was -9.88%; in assay [2] it was -14.7%.
On the same counts, the results for `c1cnnc(N2CCCC(NCc3nc(C4CC4)no3)C2)c1` (stereo not given) are 6.87% and -18.7%.
On the same counts, the results for `Cc1noc(NC(=O)c2ccc(C)c(F)c2)n1` are -11.1% and -3.27%.
On the same counts, the results for `O=C(Cc1ccccc1F)N1C[C@@H]2COC[C@]2(COc2cccnc2)C1` are 6.28% and 3.35%.
For the molecule `CCC1CN(C(=O)c2ccccc2N2CCCC2)CCN1C(C)C` (stereo not given), the figures for the Percent Effect in assay [1] and in assay [2] were -4.91% and 12.2%, respectively.
Consider `CC(NC(=O)NCCn1ccnc1)c1ccc2c(c1)NC(=O)CO2` (stereo not given), for which the Percent Effect in assay [1] stood at 0.942%; in assay [2] it was 5.67%.
On to `CC(C)Oc1ncccc1CNC(=O)N1CCC1c1ccccc1` (stereo not given), for which the Percent Effect in assay [1] was 0.589%; in assay [2] it was -9.32%.
Turning to `CN(C)C(=O)CN1C[C@@H]2CC[C@H](C1)N(Cc1cc(F)ccc1F)C2`, the Percent Effect was -0.16% in assay [1] and -37.1% in assay [2].
On the same counts, the results for `CCc1nc(C)c([C@H]2CN(C)C[C@@H]2C(=O)NCCc2cnccn2)[nH]1` are -1.15% and -9.87%.
On to `O=C(NC[C@H]1OC[C@@H]2CCN(C(=O)c3ccco3)C[C@@H]21)C1CC1`, for which the Percent Effect in assay [1] was 3.37%; in assay [2], -7.69%.
On the same counts, the results for `COc1cccc(CCC2CCCN(C(=O)C3=NN(C)C(=O)CC3)C2)c1` (stereo not given) are 1.75% and -7.25%.
On the same counts, the results for `Cn1cc(CN2CCOC3(CCCN(C(=O)c4ccco4)C3)C2)cn1` (stereo not given) are -0.297% and -4.96%.
`Cc1nc(CN2CCOC(c3nc(C(C)C)n[nH]3)C2)oc1C` (stereo not given): the Percent Effect in assay [1] was 0.999%; in assay [2], -9.33%.
On the same counts, the results for `CCc1nc(CC(=O)N2CCN(c3cnccn3)CC2)cs1` are -3.74% and -11.5%.
On the same counts, the results for `O=C(c1ccno1)N1CCC2(CC1)C(=O)N(CC1CC1)c1ccccc12` are -0.569% and -1.25%.
Consider `CS(=O)(=O)N1CCC(C(=O)NCCNc2ncccn2)CC1`, for which the Percent Effect in assay [1] is -0.962%; in assay [2], -1.12%.
On the same counts, the results for `c1ccc(-n2ncc(CNCC3CCCN3c3cccnn3)n2)cc1` (stereo not given) are 4.5% and 8.59%.
On the same counts, the results for `COCc1ccc(CN2CCC(O)(Cn3ccc4ncccc43)CC2)o1` are 0.485% and -34.6%.
On the same counts, the results for `COCCOc1ccc(NC(=O)C2CC(=O)N(C)C2)cn1` (stereo not given) are 3.77% and -88.5%.
In the case of `c1cnc(N2CCC3(CCN(CC4CC4)CC3)CC2)nc1`, the Percent Effect was found to be 0.564% in assay [1] and 6.17% in assay [2].
On the same counts, the results for `Cc1cc(C2CCCN2Cc2ccn(C)c(=O)c2)no1` (stereo not given) are -1.63% and 8.31%.
On the same counts, the results for `CCOc1cc(C)nc(N2CCN(C(=O)c3ccc[nH]3)CC2)n1` are -0.0874% and 29.4%.
On the same counts, the results for `COC(=O)C(c1cc(F)ccc1F)N(C)C(=O)c1cccnc1O` (stereo not given) are -4.32% and 8.11%.
Regarding `CCN1CCC(NC(=O)CN2CCc3c(nc(C4CC4)n3C)C2)CC1`, the results for the Percent Effect in assay [1] and in assay [2] were -3.88% and 7.04%, respectively.
On the same counts, the results for `CCCS(=O)(=O)Nc1ccc2c(c1)OCC(C)(C)C(=O)N2C` are -4.25% and -2.5%.
On to `COc1c(C2CCCN2C(=O)c2cccc(C(N)=O)c2)c(C)nn1C` (stereo not given), for which the Percent Effect in assay [1] amounted to 0.375%; in assay [2] it was 18%.
On the same counts, the results for `Cc1cc(C(=O)N2CC[C@@H]3CN(S(C)(=O)=O)CCO[C@@H]3C2)c(C)o1` are 2.19% and 1.92%.
For `CCn1c(Cn2cncn2)nnc1C1CCN(Cc2ccncc2)CC1`, the Percent Effect in assay [1] turned out to be 4.98%; in assay [2], 0.0626%.
On the same counts, the results for `O=C(NCCOc1ccc2c(c1)OCO2)N1CCC1` are 0.81% and -21.5%.
